Drawing on PubChem BioAssay (NCATS), this text covers Potency and outcome for 37 compounds.

Inconclusive results are not listed. Entries that show only a call come without a potency. Calls of active or inactive are those of the source. Calls come from the whole dose curve; as a rule, active = well fitted curve in the direction sought with a large enough effect; inconclusive = small, poorly fitted or top-dose-only effect, or another doubt; inactive = no such curve, though single readings can be large; an effect the other way counts as inactive or inconclusive.

Assay [1] addresses Arylsulfatase A (Homo sapiens) (UniProt P15289). Briefly: qHTS screen for enhancers of Arylsulfatase A (ASA1): LOPAC Validation Assay (AID 720538). Note: potency is the fitted concentration of half-maximal effect. In a few lines: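 Enhancer assay in patient-derived MLD fibroblasts carrying ASA-I179S: 48 h compound exposure at 37 C, then 14 h room-temperature pNCS turnover (0.5 mM final) in lysis buffer. Read by fluorescence at 525/598 nm after NaOH stop.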
For orientation: Quantitative high-throughput screening tests each substance at several concentrations.

The nature of assay [2]: qHTS for compounds that reverse cellular toxicity of Amyloid beta (A-beta) peptide in yeast: LOPAC Validation Assay (AID 720559). In a few lines:
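Rescue of A-beta toxicity was scored as yeast growth by 600 nm absorbance after 48 hr at 30 C with compound. Normalization used DMSO (negative) and equimolar ferric chloride plus clioquinol (positive).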

A short description of assay [3]: qHTS for Activators of Parkin Expression: LOPAC Validation Assay (NLuc Reporter) (AID 720572). In a few lines:
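Compound effects on Parkin promoter activity were measured as NanoLuc luminescence after 24 h at 37 C. The neuronal reporter line also carried FLuc, which was read first. LOPAC compounds were tested at 7 concentrations, with normalization to DMSO (0%) and positive control (100%).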

Assay [4] can be described thus: qHTS for Activators of Parkin Expression: LOPAC Validation Assay (FLuc Reporter) (AID 720573). In a few lines:
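FLuc signal from Parkin-promoter coincidence reporter neuronal cells, normalized to DMSO and positive control (100%). Cells (1,500/well) pre-incubated 24 h, then exposed to LOPAC compounds in 7-point dose response for 24 h at 37 C, 5% CO2.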

For assay [5], the target named is Tyrosine-protein kinase Yes (Homo sapiens) (UniProt P07947). The experiment in a line: qHTS for small molecule inhibitors of Yes1 kinase: Primary Screen (AID 686947). Note: potency is the fitted concentration of half-maximal effect; nearly all actives have a fitted effect of over 60% in size. The procedure, abridged:
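In this qHTS format, inhibition is expressed relative to DMSO controls with enzyme (maximum) and without enzyme (minimum). The 60 min room-temperature reaction uses 0.1 mM ATP, with ADP detected by luminescence.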

Assay [6] in a line: qHTS for small molecule inhibitors of Yes1 kinase: Counter Assay (AID 686950).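 Note: no kinase present so only ADP-Glo detection of a fixed ADP amount is tested; luminescence from ADP-Glo reporting ADP in a fixed ATP and ADP mixture; series mostly up to about 77 µM.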 The procedure, abridged: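 ADP-Glo luminescence read after a 60 min room-temperature incubation of compound with an ATP/ADP mix (0.08 mM/0.02 mM) and no kinase, following a 20 min compound preincubation. Signal scaled between ATP+ADP (max) and 0.1 mM ATP-only (min) wells; Tris pH 7.5, Mg2+, DTT.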

Arylsulfatase A (Homo sapiens), sequence (P15289 whole entry, looked up): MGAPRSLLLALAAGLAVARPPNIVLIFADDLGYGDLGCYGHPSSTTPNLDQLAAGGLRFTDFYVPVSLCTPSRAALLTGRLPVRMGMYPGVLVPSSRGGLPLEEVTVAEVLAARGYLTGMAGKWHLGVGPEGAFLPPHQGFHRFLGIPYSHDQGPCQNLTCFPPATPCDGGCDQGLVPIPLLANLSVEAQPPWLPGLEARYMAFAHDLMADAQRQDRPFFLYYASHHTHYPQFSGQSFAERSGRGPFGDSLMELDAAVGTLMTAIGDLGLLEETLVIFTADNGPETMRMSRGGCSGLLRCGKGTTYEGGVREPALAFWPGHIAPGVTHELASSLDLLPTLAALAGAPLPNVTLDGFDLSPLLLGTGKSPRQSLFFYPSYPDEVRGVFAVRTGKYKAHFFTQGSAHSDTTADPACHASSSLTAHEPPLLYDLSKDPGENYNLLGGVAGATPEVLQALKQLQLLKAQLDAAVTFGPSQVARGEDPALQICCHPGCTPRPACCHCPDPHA
Tyrosine-protein kinase Yes (Homo sapiens), sequence (P07947 whole entry, looked up): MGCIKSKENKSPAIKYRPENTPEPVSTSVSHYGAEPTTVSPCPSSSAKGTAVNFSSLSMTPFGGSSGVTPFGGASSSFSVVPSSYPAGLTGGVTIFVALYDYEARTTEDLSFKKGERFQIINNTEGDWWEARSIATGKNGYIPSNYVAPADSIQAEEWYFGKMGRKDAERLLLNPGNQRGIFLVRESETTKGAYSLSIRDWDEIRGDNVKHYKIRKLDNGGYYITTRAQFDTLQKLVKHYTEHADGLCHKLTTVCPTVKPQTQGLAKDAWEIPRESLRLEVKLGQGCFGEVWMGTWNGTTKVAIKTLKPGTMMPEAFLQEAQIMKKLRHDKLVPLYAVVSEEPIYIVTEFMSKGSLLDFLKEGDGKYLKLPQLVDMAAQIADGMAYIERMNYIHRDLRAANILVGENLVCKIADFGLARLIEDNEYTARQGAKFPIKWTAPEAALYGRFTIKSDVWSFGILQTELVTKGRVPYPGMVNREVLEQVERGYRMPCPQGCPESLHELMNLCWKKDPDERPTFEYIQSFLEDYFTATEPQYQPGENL

Take `CC(C)=CCOc1c2occc2cc2ccc(=O)oc12`: the Potency result in assay [1] is “inactive”. Further, the call in assay [2], in assay [3] and in assay [4] was inactive.
For `CNCCC(Oc1ccc(C(F)(F)F)cc1)c1ccccc1` (stereo not given), in assay [1], the Potency result was “inactive”.
For `Cc1ncc(CNC(=O)N(CCCl)N=O)c(N)n1`, the result in assay [2], in assay [3] and in assay [4] was inactive.
As to `O=c1[nH]c2ccccc2n1CCCN1CCC(n2c(=O)[nH]c3cc(Cl)ccc32)CC1`, the Potency result in assay [1] was “inactive”. For the same compound, the outcome in assay [2], in assay [3] and in assay [4] was inactive.
`Cc1c(OCC(F)(F)F)ccnc1CS(=O)c1nc2ccccc2[nH]1` (stereo not given): the outcome in assay [2] was inactive.
In the case of `CCCN1CCC[C@@H]2Cc3nc(N)ncc3C[C@H]21`, the Potency entry in assay [1] is “inactive”. Besides, the compound was classed as inactive in assay [2], in assay [3] and in assay [4].
Take `NCC1(CC(=O)O)CCCCC1`: the Potency result in assay [1] is “inactive”. Further, the result in assay [2], in assay [3] and in assay [4] was inactive.
With `COc1ccc(C(CN(C)C)C2(O)CCCCC2)cc1` (stereo not given), the compound was classed as inactive in assay [2], in assay [3] and in assay [4].
Consider `Cc1cc2c(C(C)C)c(O)c(O)c(C=O)c2c(O)c1-c1c(C)cc2c(C(C)C)c(O)c(O)c(C=O)c2c1O`, for which the Potency was 30.7 µM (active) in assay [5] and 19 µM (active) in assay [1]. Also, in assay [4], the outcome was inactive.
With `CC(O)(CS(=O)(=O)c1ccc(F)cc1)C(=O)Nc1ccc(C#N)c(C(F)(F)F)c1` (stereo not given), the compound was classed as inactive in assay [6], in assay [2], in assay [3] and in assay [4].
For `CC(=O)[C@H]1CC[C@H]2[C@@H]3CC[C@H]4C[C@](C)(O)CC[C@]4(C)[C@H]3CC[C@]12C`, the compound was called inactive in assay [2], in assay [3] and in assay [4].
As to `CC(=O)[C@H]1CC[C@H]2[C@@H]3CC[C@H]4C[C@H](O)CC[C@]4(C)[C@H]3C(=O)C[C@]12C`, the Potency entry in assay [1] was “inactive”. Also, the compound was called inactive in assay [2], in assay [3] and in assay [4].
As to `NCC(CC(=O)O)c1ccc(Cl)cc1` (stereo not given), the Potency result in assay [1] was “inactive”. The outcome in assay [2], in assay [3] and in assay [4] was inactive.
Take `CNC(=O)N1N=C(c2ccc(N)cc2)c2cc3c(cc2CC1C)OCO3` (stereo not given): the call in assay [6] was inactive.
Same read-out and setting: the same measure for `COc1ccc(C(=O)c2c(C)n(CCN3CCOCC3)c3ccccc23)cc1`: “inactive”.
In the case of `CCCN1CCC[C@@H]2Cc3[nH]ncc3C[C@H]21`, the Potency entry in assay [1] was “inactive”. The compound was called inactive in assay [2], in assay [3] and in assay [4].
`CC[C@@H](CO)NC(=O)[C@@H]1C=C2c3cccc4[nH]cc(c34)C[C@H]2N(C)C1`: the Potency entry in assay [1] was “inactive”. Moreover, the compound was classed as inactive in assay [2], in assay [3] and in assay [4].
Regarding `CNC(=O)c1ccc(N2C(=S)N(c3ccc(C#N)c(C(F)(F)F)c3)C(=O)C23CCC3)cc1F`, the compound was classed as inactive in assay [6].
`c1ccc2c(c1)OCC(C1=NCCN1)O2` (stereo not given): in assay [1], the Potency result is “inactive”. In addition, the outcome in assay [2], in assay [3] and in assay [4] was inactive.
On to `O=C(O)C(=O)c1cn(Cc2ccccc2)c2ccc(-c3ccc(OC(F)(F)F)cc3)cc12`, for which the compound was classed as inactive in assay [6].
With `CC(CCc1ccccc1)NC(C)C(O)c1ccc(O)cc1` (stereo not given), in assay [1], the Potency entry was “inactive”. Moreover, the compound was called inactive in assay [2], in assay [3] and in assay [4].
`Fc1ccc(C(OCCN2CCN(CCCc3ccccc3)CC2)c2ccc(F)cc2)cc1`: the call in assay [2], in assay [3] and in assay [4] was inactive.
On to `O=NN(CCCl)C(=O)NCCCl`, for which the Potency result in assay [1] was “inactive”.
Consider `Cc1cccc(C)c1NC1=NCCCS1`, for which the compound was classed as inactive in assay [2], in assay [3] and in assay [4].
In the case of `NN=C(N)N`, in assay [1], the Potency result was “inactive”. Moreover, the outcome in assay [2], in assay [3] and in assay [4] was inactive.
For `COc1ccc(Cc2nccc3cc(OC)c(OC)cc23)cc1OC`, in assay [1], the Potency entry is “inactive”.
For `CN1C[C@H](CNC(=O)OCc2ccccc2)C[C@@H]2c3cccc4c3c(cn4C)C[C@H]21`, in assay [1], the Potency entry is “inactive”. For the same compound, the compound was classed as inactive in assay [2], in assay [3] and in assay [4].
In the case of `Cc1ccc(S(=O)(=O)N[C@@H](CCCCN)C(=O)CCl)cc1`, in assay [1], the Potency is 3.01 µM (active). Also, the result in assay [2], in assay [3] and in assay [4] was inactive.
Consider `c1ccc(C2CC2)c(OCC2=NCCN2)c1`, for which, in assay [1], the Potency result is “inactive”. Besides, the outcome in assay [2], in assay [3] and in assay [4] was inactive.
Take `CC[C@@H](CO)NC(=O)[C@@H]1C=C2c3cccc4c3c(cn4C)C[C@H]2N(C)C1`: the Potency entry in assay [1] was “inactive”. Also, the compound was classed as inactive in assay [2], in assay [3] and in assay [4].
Consider `CCC1(C2=NCCN2)Cc2ccccc2O1` (stereo not given), for which the Potency entry in assay [1] is “inactive”. Further, the call in assay [2], in assay [3] and in assay [4] was inactive.
As to `O=C1NCN(c2ccccc2)C12CCN(CC1COc3ccccc3O1)CC2` (stereo not given), the Potency in assay [1] was 3.01 µM (active). Moreover, the outcome in assay [2], in assay [3] and in assay [4] was inactive.
For the compound `C[C@]12CC[C@@H]3c4ccc(O)cc4C[C@@H](CCCCCCCCCS(=O)CCCC(F)(F)C(F)(F)F)[C@H]3[C@@H]1CC[C@@H]2O` (stereo not given in full), in assay [1], the Potency entry was “inactive”.
`Cc1cccc(C)c1NC(=O)CN1CCCC1=O`: the Potency result in assay [1] is “inactive”. Further, the result in assay [2], in assay [3] and in assay [4] was inactive.
For `O=c1[nH]cc(F)c(=O)[nH]1`, the result in assay [2] was inactive.
Regarding `N#CC(C#N)=Cc1ccc(O)c(O)c1`, the Potency entry in assay [1] was “inactive”. Besides, in assay [2], the outcome was inactive.
Regarding `COc1ccccc1N1CCNCC1`, the Potency entry in assay [1] is “inactive”. In addition, the call in assay [2], in assay [3] and in assay [4] was inactive.
